Screens: PubChem BioAssay, National Center for Advancing Translational Sciences (NCATS)
FMDV antiviral: blocks foot and mouth disease virus | 410,000 tested, 1.2% active | AID 1159524 | FMDV antiviral cell-based qHTS | Potency, µM (highest dose often 57.9 µM), for inactives: top-dose activity change, negative = inhibition, usual class: inhibitors; calls by dose curve; tested in HEK293T cells; note: read-out not given here; potency is the fitted concentration of half-maximal effect; nearly all actives have a fitted effect of over 45% in size
HCV inhibitor: HCV inhibition; Huh7.5.1 HCVcc-Cre infection, luciferase reporter, 44 h; Potency, µM (series often up to 41.8 µM), for inactives: top-dose activity change, negative = inhibition, hits mostly inhibitors; 340,000 tested, 3.4% active; note: potency is the fitted concentration of half-maximal effect
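Reporter virus HCVcc-Cre (~0.5 moi) infects cells exposed to compound; seeding density 1,000 cells/well with 4 h settling beforehand. Luminescence, 15 sec read, taken 44 h post-infection following a 15 min RT substrate incubation.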
HCMV antiviral: inhibitors of human cytomegalovirus; activity change, negative = inhibition, % at 57.5 µM; 410,000 tested, 4.5% active; AID 1259415; HFF cells, HCMV-luciferase reporter, 72 h; stronger effect = lower value; in the data active = activity change below about -60%; inconclusive = no clear call, values can overlap the other calls; inactive = above about -39%
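Inhibition of viral replication was scored as loss of reporter luminescence in HFFs infected with HCMV-luciferase (MOI 1 PFU/cell) for 72 h; compounds tested at 2 doses, normalized to buffer and Salinomycin controls.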
AmpC detergent: inhibitors of E. coli AmpC beta-lactamase with detergent | P00811 | AmpC hydrolysis of nitrocefin, absorbance 480 nm, 0.01% Triton | Potency, µM (top dose mostly 114 µM), for the others: top-dose activity change, negative = inhibition, most hits filed as inhibitors | 370,000 tested, 0.041% active | AID 485294;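 note: potency is the fitted concentration of half-maximal effect; 0% = no-compound wells and -100% = no-enzyme wells; nearly all actives have a fitted effect of over 25% in size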
Target sequence (P00811 whole entry, looked up): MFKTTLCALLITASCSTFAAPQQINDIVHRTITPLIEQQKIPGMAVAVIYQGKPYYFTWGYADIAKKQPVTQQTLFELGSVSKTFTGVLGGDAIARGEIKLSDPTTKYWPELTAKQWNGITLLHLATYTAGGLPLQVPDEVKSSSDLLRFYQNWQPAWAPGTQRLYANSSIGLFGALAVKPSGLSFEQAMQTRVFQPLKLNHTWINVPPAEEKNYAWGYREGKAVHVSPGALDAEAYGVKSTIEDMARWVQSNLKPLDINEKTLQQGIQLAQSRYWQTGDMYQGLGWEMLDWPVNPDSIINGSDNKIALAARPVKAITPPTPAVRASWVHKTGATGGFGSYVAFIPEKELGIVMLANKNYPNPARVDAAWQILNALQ
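20 mM phosphate pH 7.0 + 0.01% (detergent screen) or 0.0001% Triton X-100; 5.3 nM AmpC reagent; cpd preinc 15 min RT; nitrocefin (800 uM stock) to start; A480 q20 s × 4 min; Activity was normalised to no-enzyme and no-compound control wells.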
AmpC inh no detg: blocks E. coli AmpC beta-lactamase in detergent-free assay; P00811; AmpC nitrocefin hydrolysis, absorbance 480 nm, 0.0001% Triton; Potency, µM (highest dose often 57.1 µM), inactives show at the highest dose activity change, negative = inhibition, hits mostly inhibitors; 330,000 tested, 0.52% active;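 note: potency is the fitted concentration of half-maximal effect; plate controls were no compound for no effect and no enzyme for full effect; nearly all actives have a fitted effect of over 20% in size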
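20 mM phosphate pH 7.0 + 0.01% (detergent screen) or 0.0001% Triton X-100; 5.3 nM AmpC reagent; cpd preinc 15 min RT; nitrocefin (800 uM stock) to start; A480 q20 s × 4 min; Activity was normalised to no-enzyme and no-compound control wells.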
* hit, by the source's call; ? = inconclusive; . = no result shown; + = active, no number; ! = a repeat was not active. The list is not random: actives were taken first. Their share in the collection is about 7.3%. Unless noted, calls come from the whole dose curve; as a rule, active = well fitted curve in the direction sought with a large enough effect; inconclusive = small, poorly fitted or top-dose-only effect, or another doubt; inactive = no such curve, though single readings can be large; an effect the other way counts as inactive or inconclusive. Unless noted, % is set by controls: 0 for no effect and ±100 for the full control effect.

SMILES | FMDV antiviral | HCV inhibitor | HCMV antiviral | AmpC detergent | AmpC inh no detg
C#Cc1ccc([C@H]2C=C(C(=O)OCC=C)O[C@@H](OCCCCO)C2)cc1 | -8% | 11% | -67* | . | .
CCOC(=O)c1sc(NC(=O)c2ccncc2)c(C#N)c1C | ? | ? | -68* | ? | -21%
COc1ccc(C(C)(C)C)cc1N1C(=O)[C@@H]2CSCCS(=O)(=O)N2C1=O | . | . | -12 | . | .
O=C(Nc1nc2cc3c(cc2s1)OCCO3)c1cccs1 | ? | 11µM* | -16 | 2% | -48%
Cn1ncc(Br)c1NC(=O)c1ccco1 | -8% | 29% | . | -9% | -6%
CN(c1ccccc1)S(=O)(=O)c1cccc(NC(=O)Cc2n[nH]c(=O)c3ccccc23)c1 | ? | 10µM* | ? | 0% | -28%
COc1ccc(-c2c(C)nn3c(N4CCOCC4)cc(C)nc23)cc1OC | -17% | -30% | 11 | 2% | 85%
COC(=O)CCSc1cc(NCCOC(C)=O)c([N+](=O)[O-])c2nonc12 | 35µM* | ? | 18 | -7% | -4%
CCCNS(=O)(=O)c1ccc(OCC(=O)N2CCN(Cc3ccc4c(c3)OCO4)CC2)c(C)c1 | -21% | 7.9µM* | ? | 1% | 127%
Cc1ccccc1N1CCN(C2CCCN(C(=O)c3cnsn3)C2)CC1 (stereo unspecified) | -11% | -3% | -18 | -13% | 58%
CCCNC(=S)NC1CC2CCCC(C1)N2Cc1ccc(F)cc1 (stereo unspecified) | 3% | -25% | 60 | 6% | -14%
CCc1c(C)sc2c1CCN(Cc1cccc(F)c1)C2c1ccccc1 (stereo unspecified) | 0% | . | -78* | 3% | .
Cc1ccccc1CCN(C(=O)Cn1nnc2ccccc21)C(C(=O)NC(C)(C)C)c1ccsc1 (stereo unspecified) | 34% | 4% | 0 | 5% | -17%
COc1cc(OC)c(C(=O)Nc2cc(Cl)ccc2-n2cncn2)cc1OC | -28% | 13µM* | 28 | -13% | 4%
COc1ccc(CCN2CC(C(=O)N(C)CC(=O)Nc3cccc(F)c3)CC2=O)cc1OC (stereo unspecified) | -15% | -2% | -30 | -5% | 48%
Oc1nc(Nc2ccc(F)cc2)sc1/C=C1\C=Nc2ccccc21 | -1% | ? | ? | 4% | -47%
CCN(CC(O)Cn1c2ccccc2c2ccccc21)S(=O)(=O)c1ccc(F)cc1 (stereo unspecified) | 28µM* | ? | 11 | ? | -1%
CCC[C@H]1[C@@H](N(C)C)CC[C@@]23CCCN2C(=O)CCC[C@@H]13 | . | . | 30 | . | .
C=CCc1ccc(OCCCCN2CCC(C)CC2)c(OC)c1 | -11% | ? | -30 | -10% | 4%
Cc1ccc(NC(=O)CCNC(=O)c2ccc([N+](=O)[O-])cc2)cc1S(=O)(=O)N(C)C | 28µM* | ? | ? | 1% | -34%
Cc1ccc(NS(=O)(=O)c2cc(NC(=O)c3ccc4c(c3)NC(=O)CS4)ccc2Cl)c(C)c1 | -22% | 10µM* | -94* | 0% | -43%
Cc1cncn1CCc1nc2c3ccccc3nc(SCC(=O)Nc3ccccc3F)n2n1 | -9% | . | -67* | 1% | .
CC1(C)Cc2c(sc3c2C(=O)N(c2ccccc2)C2=NCCN23)CS1 | -23% | 23% | 11 | -12% | 95%
CC(Oc1cccnc1[N+](=O)[O-])C(=O)N1CCc2ccccc21 (stereo unspecified) | -13% | -13% | 26 | . | 0%
N=c1c2c(-c3ccccc3)c(-c3ccccc3)n(Cc3ccco3)c2ncn1Cc1ccccc1 | -9% | -19% | -1 | 4% | 89%
SMILES | FMDV antiviral | HCV inhibitor | HCMV antiviral | AmpC detergent | AmpC inh no detg
O=C(Nc1ccccc1C(=O)O)c1cccc(S(=O)(=O)N2CCCC2)c1 | 33% | . | 8 | 1% | .
NC(=O)C1(N2CCCCC2)CCN(C(=S)Nc2cc(F)cc(F)c2)CC1 | -8% | -1% | -64* | -5% | 14%
CCCC[C@@H]1C=C(C(=O)O)[C@H](c2ccc(C#N)cc2)N1S(=O)(=O)c1ccc(C)cc1 | -14% | 7% | 14 | . | -9%
Cc1nc(CNC(=O)CC2C(=O)NCCN2Cc2ccoc2)nc2c1CCCC2 (stereo unspecified) | 6% | 3% | -36 | -4% | -3%
O=C1NC(c2ccccc2)=C(c2nc3ccccc3s2)C(c2ccc(F)cc2)N1 (stereo unspecified) | 22µM* | ? | -27 | 5% | 10%
COc1ccc(C(=O)c2cnc3ccc(C)cc3c2S(=O)(=O)c2ccccc2)cc1 | 13% | . | -98* | 2% | .
CCOc1ccccc1NC(=O)CSc1nc2cc(OC)c(OC)cc2c2nc(CCn3c(C)nc4ccccc43)nn12 | -12% | . | -93* | 1% | .
CSc1nc(C)c2c(n1)N(c1cccc(C)c1)CC2 | -17% | 10µM* | -26 | -2% | 147%
O=C(COc1cccc2cccnc12)Nc1cccc(S(=O)(=O)N2CCCC2)c1 | ? | 10µM* | -9 | -7% | -37%
CCC1CN(CC(=O)NC(c2ccccn2)C(F)(F)F)Cc2cc(OC)ccc2O1 (stereo unspecified) | -8% | . | . | . | .
COc1ccc(/C=C/c2c([N+](=O)[O-])c(=O)n(C)c(=O)n2C)cc1 | -1% | 2% | 10 | 3% | -13%
Cc1ccc(S(=O)(=O)N(C)C)cc1NC(=O)c1cc(C(C)(C)C)nn1Cc1ccccc1 | ? | 5.6µM* | -25 | 4% | 47%
COc1cc2nc(CN3CC=C(c4ccccc4)CC3)[nH]c(=O)c2cc1OC | -11% | 3.5µM* | -99* | . | .
COC(=O)c1ccc(NC(=O)N2CCN(c3nnc(C)c4c(C)n(-c5ccccc5)nc34)CC2)cc1 | -28% | . | -8 | 2% | .
Cc1cc(C(=O)OC(C)C(=O)N2CCc3ccccc32)ccc1[N+](=O)[O-] (stereo unspecified) | -1% | -33% | -7 | -8% | -16%
Cc1c(/C=N/NC(=O)c2cccs2)c2ccccc2n1Cc1ccccc1Cl | 8% | ? | -81* | 9% | -20%
c1ccc2c(-c3c[nH]c4ccccc34)c3ccccc3nc2c1 | -36% | ? | -91* | -4% | -33%
Cc1ccc(NCC(=O)Nc2cccc(S(=O)(=O)N(C)C)c2)cc1S(=O)(=O)N1CCCCCC1 | ? | 10µM* | -81* | 0% | -23%
COc1ccc(CC(=O)NCc2nc3cccnc3n2Cc2ccc(C)cc2)cc1 | 0% | . | ? | -2% | .
COCCNC(=O)c1cccc2c1C(=O)c1ccc(N3CCOCC3)cc1S2(=O)=O | -4% | 0% | -102* | . | -11%
COc1cccc(N2CCN(C(=O)CN3C(=O)NC(C)(c4ccc5ccccc5c4)C3=O)CC2)c1 (stereo unspecified) | ? | 11µM* | ? | -7% | 82%
Cc1cc(NC(=O)c2cc(-c3cccc(Cl)c3)on2)nn1Cc1ccc(Cl)cc1 | ? | . | -80* | 16% | .
CCC(NC(=O)Nc1cc(OC)ccc1OC)c1c(-n2cccc2)sc2c1CCN(CC)C2 (stereo unspecified) | 5% | . | -73* | 4% | .
COc1ccc2ccc(C(C)(C(C)=O)C(=O)OC(C)C)cc2c1 (stereo unspecified) | -23% | -25% | -16 | -8% | 5%
